Results: PubChem BioAssay
Active and inactive are the calls of the source.

What was measured:
[1] = binders of probe aFSTL3 on microarray, primary screen, stem cell growth factor project, biochemical, small-molecule microarray, fluorescence 635/667 (AID 1064); conditions: higher = more signal;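 further: measures binding of the biotinylated anti-FSTL3 antibody to printed compounds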
[2] = binders from COS7 lysate, DM2A8 probe, primary screen, torsin A project, cell lysate, small-molecule microarray, fluorescence 635/667 (AID 1065); conditions: higher = more signal, COS7 lysate expressing mutant human TOR1A
[3] = binders of probe aFGF2 on microarray, primary screen, stem cell growth factor project, biochemical, small-molecule microarray, fluorescence 635/667 (AID 1067); conditions: higher = more signal;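 further: measures binding of biotinylated aFGF2 protein to printed compounds on slides; z-score merges feature fluorescence and signal-to-noise across triplicate slides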
[4] = binders of probe aFGF10 on microarray, primary screen, stem cell growth factor project, biochemical, small-molecule microarray, fluorescence 635/667 (AID 1071); conditions: higher = more signal;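 further: score merges 667 nm spot intensity and signal to noise from triplicate slides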
[5] = biological target: Neurogenic locus notch homolog protein 2 (Homo sapiens) (UniProt Q04721); assay: Notch2 binders on small-molecule microarrays, primary screen, biochemical, small-molecule microarray, 635 nm fluorescence, stem cell growth factors (AID 1073); conditions: Notch2 binding, higher = more signal
[6] = biological target: Pro-neuregulin-1, membrane-bound isoform (Homo sapiens) (UniProt Q02297); assay: NRG1 binders on small-molecule microarrays, primary screen, psychiatric disease protein project, biochemical, small-molecule microarray, fluorescence 635/667 (AID 1075); conditions: NRG1 binding, 635 nm fluorescence, higher = more signal;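 further: score combines 667 nm spot fluorescence with signal to noise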
[7] = test system: Neuregulin-1 EGF-like domain; assay: binders of neuregulin-1 EGF-like domain, primary screen, biochemical, small-molecule microarray, 635 nm fluorescence (AID 1081); conditions: small-molecule microarray binding, higher = more signal;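 further: binding of the protein to compounds printed on small-molecule microarray slides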
[8] = FRG1 promoter luciferase signal modulators, primary screen, FRG1 inhibition for FSHD, cell-based, C2C12 myotubes, firefly/Renilla luciferase, luminescence (AID 1084); conditions: higher = more signal, called active from +8 up or from −8 down
[9] = binders of probe aFST on microarray, primary screen, stem cell growth factor project, biochemical, small-molecule microarray, fluorescence 635/667 (AID 1086); conditions: higher = more signal;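 further: score merges 667 nm fluorescence with signal-to-noise of each printed compound spot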
[10] = binders of probe aHhip on microarray, primary screen, stem cell growth factor project, biochemical, small-molecule microarray, fluorescence 635/667 (AID 1087); conditions: higher = more signal;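 further: score merges spot fluorescence at 667nm with spot signal to noise ratio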
[11] = test system: PRMT1 (protein arginine N-methyltransferase 1); assay: PRMT1 binders on small-molecule microarrays, primary screen, biochemical, small-molecule microarray, 635 nm fluorescence (AID 1088); conditions: small-molecule microarray binding, higher = more signal;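 further: binding of Prmt1 protein to compounds spotted on small-molecule microarray slides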
[12] = yeast growth modulation, basal conditions, primary screen, YJM789 clinical isolate, OD600, 24 h (AID 1089);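 further: growth of clinical yeast isolate S. cerevisiae YJM 789 seeded 1000 cells per well; test concentration not given here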; conditions: S. cerevisiae YJM789 growth, higher = more signal, called active from +8 up or from −8 down
[13] = fission yeast growth modulation, primary screen, strain 972, OD600, 24 h, no modulator (AID 1090);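 further: basal condition with compound alone and no growth modifier present; test concentration not given here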; conditions: S. pombe 972 growth, higher = more signal, called active from +8 up or from −8 down
[14] = S. cerevisiae growth modulation with rapamycin, primary screen, strain BY4716, OD600, 96 h (AID 1091); conditions: higher = more signal, called active from +8 up or from −8 down; further: test concentration not given here
[15] = biological target: Torsin-1A-interacting protein 2 (Homo sapiens) (UniProt Q8NFQ8); assay: LULL1 binders on small-molecule microarray, primary screen, cell lysate, human LULL1 lysate, 635/667 nm fluorescence (AID 1092); conditions: hLULL1 lysate binding, 635 nm fluorescence, higher = more signal;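 further: probe is lysate of COS7 cells overexpressing human LULL1; score merges per-feature 667 nm fluorescence with signal-to-noise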
[16] = E. coli growth modulation, two-sided OD650, primary screen, E. coli filamentation project, strain DRC41, 24 h (AID 1093); conditions: OD650, 24 h, higher = more signal, called active from +8 up or from −8 down;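 further: MC1000 strain lacking acrAB efflux and sulA so SOS filamentation is blocked; test concentration not given here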
[17] = small-molecule microarray binders of probe aLefty2, primary screen, biochemical, biotinylated probe, 635/667 nm fluorescence (AID 1094); conditions: higher = more signal;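 further: score merges spot fluorescence near 667 nm with spot signal-to-noise ratio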
[18] = test system: Noggin (protein binding on small-molecule microarray); assay: Noggin binders on small-molecule microarray, primary screen, biochemical, 635/667 nm fluorescence (AID 1095); conditions: 635 nm fluorescence, higher = more signal;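 further: score merges 667 nm feature fluorescence with signal to noise over triplicate slides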
[19] = biological target: Neurogenic locus notch homolog protein 3 (Homo sapiens) (UniProt Q9UM47); assay: NOTCH3 binders on small-molecule microarray, primary screen, biochemical, 635/667 nm fluorescence (AID 1096); conditions: NOTCH3 binding, 635 nm fluorescence, higher = more signal
[20] = small-molecule microarray binders of probe aEGFR, primary screen, biochemical, biotinylated probe, 635/667 nm fluorescence (AID 1097); conditions: higher = more signal;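 further: probe is a biotinylated anti-EGFR antibody binding compounds printed on slides; score combines fluorescence near 667 nm and signal to noise of each spot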

Chain of Neurogenic locus notch homolog protein 3 (Homo sapiens) (Q9UM47 whole entry, looked up): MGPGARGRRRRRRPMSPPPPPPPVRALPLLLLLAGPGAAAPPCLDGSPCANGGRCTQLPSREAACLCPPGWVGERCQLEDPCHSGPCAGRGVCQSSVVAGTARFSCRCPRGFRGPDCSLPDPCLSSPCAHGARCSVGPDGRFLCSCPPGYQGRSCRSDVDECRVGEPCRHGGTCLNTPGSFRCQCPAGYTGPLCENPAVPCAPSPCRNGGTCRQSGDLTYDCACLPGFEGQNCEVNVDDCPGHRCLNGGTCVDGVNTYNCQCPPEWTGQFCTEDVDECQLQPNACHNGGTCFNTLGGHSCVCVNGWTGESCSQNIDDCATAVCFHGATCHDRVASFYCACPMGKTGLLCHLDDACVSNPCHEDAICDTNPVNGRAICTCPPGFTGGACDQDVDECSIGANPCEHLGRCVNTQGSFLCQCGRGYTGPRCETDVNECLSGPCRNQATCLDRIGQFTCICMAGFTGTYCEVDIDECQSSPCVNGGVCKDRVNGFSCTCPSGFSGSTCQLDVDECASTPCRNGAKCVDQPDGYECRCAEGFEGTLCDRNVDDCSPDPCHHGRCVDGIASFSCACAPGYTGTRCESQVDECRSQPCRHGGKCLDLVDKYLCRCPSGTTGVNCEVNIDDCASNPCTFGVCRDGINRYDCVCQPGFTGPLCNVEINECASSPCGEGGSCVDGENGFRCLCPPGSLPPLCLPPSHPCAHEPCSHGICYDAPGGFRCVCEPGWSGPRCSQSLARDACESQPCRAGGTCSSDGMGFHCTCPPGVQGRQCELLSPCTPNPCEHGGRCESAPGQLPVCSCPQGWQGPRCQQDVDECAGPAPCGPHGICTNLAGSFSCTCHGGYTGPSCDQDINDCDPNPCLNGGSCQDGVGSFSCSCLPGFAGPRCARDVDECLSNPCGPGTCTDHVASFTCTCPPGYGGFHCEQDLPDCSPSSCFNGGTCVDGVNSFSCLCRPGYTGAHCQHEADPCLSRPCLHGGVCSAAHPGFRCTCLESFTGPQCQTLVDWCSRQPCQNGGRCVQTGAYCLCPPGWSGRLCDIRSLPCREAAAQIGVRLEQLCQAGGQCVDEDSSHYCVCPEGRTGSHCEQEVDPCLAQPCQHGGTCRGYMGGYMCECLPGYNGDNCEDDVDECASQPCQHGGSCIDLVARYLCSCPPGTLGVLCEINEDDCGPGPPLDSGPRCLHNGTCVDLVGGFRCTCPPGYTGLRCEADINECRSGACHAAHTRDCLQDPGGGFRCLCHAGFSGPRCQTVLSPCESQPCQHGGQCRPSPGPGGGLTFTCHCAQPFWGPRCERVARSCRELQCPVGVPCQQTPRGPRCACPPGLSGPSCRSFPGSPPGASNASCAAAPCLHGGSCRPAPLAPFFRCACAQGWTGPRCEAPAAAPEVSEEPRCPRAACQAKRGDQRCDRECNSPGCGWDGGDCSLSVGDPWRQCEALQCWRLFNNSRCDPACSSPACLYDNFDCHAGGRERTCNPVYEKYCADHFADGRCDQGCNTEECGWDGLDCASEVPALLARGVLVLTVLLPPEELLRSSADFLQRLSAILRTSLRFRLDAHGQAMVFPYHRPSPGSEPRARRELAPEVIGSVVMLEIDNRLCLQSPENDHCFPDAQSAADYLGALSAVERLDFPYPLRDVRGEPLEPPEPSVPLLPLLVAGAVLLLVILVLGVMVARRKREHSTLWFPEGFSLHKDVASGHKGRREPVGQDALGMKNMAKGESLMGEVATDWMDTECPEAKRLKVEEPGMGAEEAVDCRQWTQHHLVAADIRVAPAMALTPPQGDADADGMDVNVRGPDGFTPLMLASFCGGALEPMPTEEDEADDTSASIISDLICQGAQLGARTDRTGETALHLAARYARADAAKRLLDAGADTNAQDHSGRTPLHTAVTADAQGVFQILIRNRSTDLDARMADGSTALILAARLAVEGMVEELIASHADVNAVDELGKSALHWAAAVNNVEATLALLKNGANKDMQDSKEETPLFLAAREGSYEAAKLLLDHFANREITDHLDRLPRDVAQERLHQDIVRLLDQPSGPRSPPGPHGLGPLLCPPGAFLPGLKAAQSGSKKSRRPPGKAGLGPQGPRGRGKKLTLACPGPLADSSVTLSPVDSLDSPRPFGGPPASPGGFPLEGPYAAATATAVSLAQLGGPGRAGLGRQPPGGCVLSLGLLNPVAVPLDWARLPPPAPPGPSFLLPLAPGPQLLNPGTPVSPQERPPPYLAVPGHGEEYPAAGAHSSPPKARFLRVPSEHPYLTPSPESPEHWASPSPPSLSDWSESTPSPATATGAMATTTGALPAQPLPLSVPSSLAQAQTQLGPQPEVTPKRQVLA
Chain of Torsin-1A-interacting protein 2 (Homo sapiens) (Q8NFQ8 whole entry, looked up): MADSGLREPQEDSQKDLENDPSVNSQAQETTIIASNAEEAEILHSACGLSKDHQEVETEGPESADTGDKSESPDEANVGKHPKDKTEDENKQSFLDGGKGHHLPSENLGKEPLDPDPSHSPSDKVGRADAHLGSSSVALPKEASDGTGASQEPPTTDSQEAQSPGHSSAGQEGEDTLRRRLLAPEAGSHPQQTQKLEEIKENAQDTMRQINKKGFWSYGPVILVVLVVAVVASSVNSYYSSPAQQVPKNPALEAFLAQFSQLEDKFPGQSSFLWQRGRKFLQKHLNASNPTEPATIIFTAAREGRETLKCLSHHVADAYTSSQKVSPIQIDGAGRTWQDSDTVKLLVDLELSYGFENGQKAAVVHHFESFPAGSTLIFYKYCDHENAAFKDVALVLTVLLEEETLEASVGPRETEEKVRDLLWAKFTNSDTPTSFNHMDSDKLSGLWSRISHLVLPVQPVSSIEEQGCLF
Chain of Pro-neuregulin-1, membrane-bound isoform (Homo sapiens) (Q02297 whole entry, looked up, the tested form may be a part, canonical isoform): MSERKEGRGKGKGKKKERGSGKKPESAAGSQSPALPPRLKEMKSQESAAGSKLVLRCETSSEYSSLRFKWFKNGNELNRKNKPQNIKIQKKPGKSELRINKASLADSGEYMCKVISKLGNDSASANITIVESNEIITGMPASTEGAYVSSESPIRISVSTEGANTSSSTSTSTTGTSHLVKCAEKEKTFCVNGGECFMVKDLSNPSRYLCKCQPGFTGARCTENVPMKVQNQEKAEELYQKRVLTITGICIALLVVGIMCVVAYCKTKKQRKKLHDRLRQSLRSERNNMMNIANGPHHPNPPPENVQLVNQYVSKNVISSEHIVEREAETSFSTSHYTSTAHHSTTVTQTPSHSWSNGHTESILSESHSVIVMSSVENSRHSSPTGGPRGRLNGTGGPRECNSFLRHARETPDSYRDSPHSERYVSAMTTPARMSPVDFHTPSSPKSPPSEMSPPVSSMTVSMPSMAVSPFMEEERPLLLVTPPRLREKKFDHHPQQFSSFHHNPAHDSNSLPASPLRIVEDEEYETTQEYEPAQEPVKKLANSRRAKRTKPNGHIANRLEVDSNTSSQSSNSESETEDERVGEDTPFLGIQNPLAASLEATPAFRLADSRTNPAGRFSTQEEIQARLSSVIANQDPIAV

Row | Structure (SMILES) | composite z-score [1] | composite z-score [2] | composite z-score [3] | composite z-score [4] | composite z-score [5] | composite z-score [6] | composite z-score [7] | z-score [8] | composite z-score [9] | composite z-score [10] | composite z-score [11] | z-score [12] | z-score [13] | z-score [14] | composite z-score [15] | z-score [16] | composite z-score [17] | composite z-score [18] | composite z-score [19] | composite z-score [20]
1 | COC(=O)C[C@H]1O[C@]2(C(=O)N(C)c3ccccc32)[C@@H](C)[C@@H]1[Si](C)(C)c1ccc(C)cc1 | -0.361 | 0.285 | 0.033 | 0.453 | 0.778 | 0.274 | 0.815 | -2.37 (inactive) | 0.512 | 0.28 | 1.12 | -0.421 (inactive) | -11.3 (active) | -0.673 (inactive) | 0.797 | 2.17 (inactive) | -0.137 | 1.27 | 0.989 | -0.0674
2 | CN(C)C(=O)[C@@]1(Cc2ccccc2N=[N+]=[N-])COC(c2ccc(OCCCO)cc2)=N1 | 0.541 | 0.33 | 0.0493 | 1.02 | 0.687 | 1.05 | 1.33 | -0.927 (inactive) | 0.495 | 0.0349 | 1.37 | -1.85 (inactive) | -7.64 (inactive) | 0.337 (inactive) | 3.33 | 1.84 (inactive) | 0.072 | 0.577 | 0.481 | 0.553
3 | O=C1NC(=O)C2C1C=CC(C(O)c1cc(C(F)(F)F)cc(C(F)(F)F)c1)N2Nc1ccc(Cl)cc1Cl (stereo not given) | 0.812 | 0.623 | 0.277 | 0.404 | 0.351 | 1.45 | 0.766 | -0.166 (inactive) | 0.881 | -0.0346 | 0.33 | -1.44 (inactive) | -17 (active) | -0.256 (inactive) | 2.24 | -2.34 (inactive) | 0.0094 | -0.93 | 0.398 | 0.228
4 | C=C(COC)/C(=C/C[C@@H](OC(=O)c1ccncc1)c1cccc(OCCO)c1)c1cnc2ccccc2c1 | 0.234 | 1.99 | 0.0601 | 1.19 | 1.76 | 1.14 | 1.2 | 0.589 (inactive) | 1.47 | 0.251 | 1.55 | -19.8 (active) | -20.6 (active) | -3.52 (inactive) | 2.2 | 0.682 (inactive) | 0.266 | 1.61 | 1.02 | 0.0892
5 | CC(C)OC(=O)CC(=O)CC(O)c1cccc(C#N)c1 (stereo not given) | 0.424 | 0.995 | -0.0103 | 0.535 | 1.43 | 0.311 | 0.936 | -0.326 (inactive) | 0.494 | -0.452 | 0.864 | -2.17 (inactive) | -0.0003 (inactive) | -1.66 (inactive) | 2.15 | 0.435 (inactive) | 0.237 | -0.412 | 0.753 | 0.0201
6 | O=C1OCCC=C[C@H]2OC34C=CCN(c5ccc(Cl)cc5)C(=O)[C@H]3N(CCCCCO)C(=O)[C@@H]4C12 (stereo not given in full) | 0.418 | 1.77 | -0.116 | -0.112 | 0.0387 | 1.48 | 1.44 | -0.997 (inactive) | -0.149 | -0.0708 | 0.536 | -0.579 (inactive) | -1.99 (inactive) | -0.54 (inactive) | 2.68 | 1.71 (inactive) | 0.0636 | -0.261 | 0.0841 | -0.0671
7 | NCCCCCNC(=O)[C@@H]1C[C@@H]2C(=O)N[C@@H](CCCCN)C(=O)N2[C@@H]1c1cccc(OCCO)c1 | 0.0523 | 0.329 | -0.0037 | -0.202 | -0.254 | 2.11 | 0.969 | -0.697 (inactive) | -0.413 | 0.0497 | 0.61 | 0.656 (inactive) | 0.212 (inactive) | -0.0182 (inactive) | 0.557 | 0.767 (inactive) | 0.119 | 0.878 | 0.702 | -0.0306
8 | CC(C)(C)OC(=O)CC[C@]1(C(=O)O)N=C(c2ccc(OCCCO)cc2)O[C@H]1c1ccccc1 | -0.161 | -0.0254 | -0.0345 | 0.19 | 0.831 | 0.467 | 1.11 | 1.9 (inactive) | 0.292 | 1.28 | -0.147 | -0.627 (inactive) | -0.573 (inactive) | -1.97 (inactive) | 2.2 | 0.461 (inactive) | -0.0226 | -0.0257 | 0.154 | -0.0485
9 | CCOC(=O)C[C@H]1[C@H](OC(=O)Cc2ccc3c(c2)OCO3)[C@@H](NC(=O)C2CCCCC2)c2cc(OCCCO)ccc2N1C(=O)c1ccc2ccccc2n1 | 0.695 | 0.246 | -0.003 | 0.234 | 0.904 | 0.196 | 0.519 | -2.88 (inactive) | 0.857 | -0.335 | 0.688 | 0.327 (inactive) | -1.46 (inactive) | -0.591 (inactive) | 1.34 | 0.848 (inactive) | -0.0798 | 1.98 | 1.09 | 0.0428
10 | CCOC(=O)C[C@H]1[C@H](OC(=O)c2ccc(-c3ccccc3)cc2)[C@@H](NC(=O)c2ccc3ccccc3n2)c2cc(OCCCO)ccc2N1C(=O)c1ccccc1 | -0.497 | 0.482 | -0.0996 | 0.618 | 1.01 | 0.464 | 0.857 | -0.561 (inactive) | 0.579 | 0.113 | 1.52 | 0.617 (inactive) | 0.33 (inactive) | 0.976 (inactive) | 2.11 | -0.81 (inactive) | -0.171 | 0.671 | 1.05 | 0.0026
